Assay results reported in PubChem BioAssay.
Calls of active or inactive are those of the source.

Experiments:
[1] = binders of probe aFSTL3 on microarray, primary screen, stem cell growth factor project, biochemical, small-molecule microarray, fluorescence 635/667 (AID 1064); conditions: higher = more signal;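 further: measures binding of the biotinylated anti-FSTL3 antibody to printed compounds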
[2] = binders from COS7 lysate, DM2A8 probe, primary screen, torsin A project, cell lysate, small-molecule microarray, fluorescence 635/667 (AID 1065); conditions: higher = more signal, COS7 lysate expressing mutant human TOR1A
[3] = binders of probe aFGF2 on microarray, primary screen, stem cell growth factor project, biochemical, small-molecule microarray, fluorescence 635/667 (AID 1067); conditions: higher = more signal;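 further: measures binding of biotinylated aFGF2 protein to printed compounds on slides; z-score merges feature fluorescence and signal-to-noise across triplicate slides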
[4] = binders of probe aFGF10 on microarray, primary screen, stem cell growth factor project, biochemical, small-molecule microarray, fluorescence 635/667 (AID 1071); conditions: higher = more signal;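 further: score merges 667 nm spot intensity and signal to noise from triplicate slides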
[5] = target: Neurogenic locus notch homolog protein 2 (Homo sapiens) (UniProt Q04721); test: Notch2 binders on small-molecule microarrays, primary screen, biochemical, small-molecule microarray, 635 nm fluorescence, stem cell growth factors (AID 1073); conditions: Notch2 binding, higher = more signal
[6] = target: Pro-neuregulin-1, membrane-bound isoform (Homo sapiens) (UniProt Q02297); test: NRG1 binders on small-molecule microarrays, primary screen, psychiatric disease protein project, biochemical, small-molecule microarray, fluorescence 635/667 (AID 1075); conditions: NRG1 binding, 635 nm fluorescence, higher = more signal;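 further: score combines 667 nm spot fluorescence with signal to noise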
[7] = system: Neuregulin-1 EGF-like domain; test: binders of neuregulin-1 EGF-like domain, primary screen, biochemical, small-molecule microarray, 635 nm fluorescence (AID 1081); conditions: small-molecule microarray binding, higher = more signal;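 further: binding of the protein to compounds printed on small-molecule microarray slides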
[8] = FRG1 promoter luciferase signal modulators, primary screen, FRG1 inhibition for FSHD, cell-based, C2C12 myotubes, firefly/Renilla luciferase, luminescence (AID 1084); conditions: higher = more signal, called active from +8 up or from −8 down
[9] = binders of probe aFST on microarray, primary screen, stem cell growth factor project, biochemical, small-molecule microarray, fluorescence 635/667 (AID 1086); conditions: higher = more signal;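 further: score merges 667 nm fluorescence with signal-to-noise of each printed compound spot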
[10] = binders of probe aHhip on microarray, primary screen, stem cell growth factor project, biochemical, small-molecule microarray, fluorescence 635/667 (AID 1087); conditions: higher = more signal;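 further: score merges spot fluorescence at 667nm with spot signal to noise ratio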

Chain of Pro-neuregulin-1, membrane-bound isoform (Homo sapiens) (Q02297 whole entry, looked up, the tested form may be a part, canonical isoform): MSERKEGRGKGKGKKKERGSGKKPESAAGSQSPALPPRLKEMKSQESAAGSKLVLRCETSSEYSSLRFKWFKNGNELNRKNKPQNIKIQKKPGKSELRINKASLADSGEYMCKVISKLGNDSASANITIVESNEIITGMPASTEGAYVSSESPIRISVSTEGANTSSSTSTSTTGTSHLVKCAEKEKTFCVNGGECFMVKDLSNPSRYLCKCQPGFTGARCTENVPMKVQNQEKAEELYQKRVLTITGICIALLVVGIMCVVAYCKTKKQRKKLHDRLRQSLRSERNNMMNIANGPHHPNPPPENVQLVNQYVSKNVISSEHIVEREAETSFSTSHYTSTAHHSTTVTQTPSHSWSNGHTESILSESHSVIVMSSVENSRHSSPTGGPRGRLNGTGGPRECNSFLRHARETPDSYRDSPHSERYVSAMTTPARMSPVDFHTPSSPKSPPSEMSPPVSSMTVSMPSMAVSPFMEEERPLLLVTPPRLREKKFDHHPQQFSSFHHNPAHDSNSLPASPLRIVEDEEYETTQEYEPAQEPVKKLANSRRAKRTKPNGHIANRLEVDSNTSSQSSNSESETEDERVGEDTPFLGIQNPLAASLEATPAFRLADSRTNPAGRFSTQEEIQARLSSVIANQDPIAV
Chain of Neurogenic locus notch homolog protein 2 (Homo sapiens) (Q04721 whole entry, looked up, canonical isoform): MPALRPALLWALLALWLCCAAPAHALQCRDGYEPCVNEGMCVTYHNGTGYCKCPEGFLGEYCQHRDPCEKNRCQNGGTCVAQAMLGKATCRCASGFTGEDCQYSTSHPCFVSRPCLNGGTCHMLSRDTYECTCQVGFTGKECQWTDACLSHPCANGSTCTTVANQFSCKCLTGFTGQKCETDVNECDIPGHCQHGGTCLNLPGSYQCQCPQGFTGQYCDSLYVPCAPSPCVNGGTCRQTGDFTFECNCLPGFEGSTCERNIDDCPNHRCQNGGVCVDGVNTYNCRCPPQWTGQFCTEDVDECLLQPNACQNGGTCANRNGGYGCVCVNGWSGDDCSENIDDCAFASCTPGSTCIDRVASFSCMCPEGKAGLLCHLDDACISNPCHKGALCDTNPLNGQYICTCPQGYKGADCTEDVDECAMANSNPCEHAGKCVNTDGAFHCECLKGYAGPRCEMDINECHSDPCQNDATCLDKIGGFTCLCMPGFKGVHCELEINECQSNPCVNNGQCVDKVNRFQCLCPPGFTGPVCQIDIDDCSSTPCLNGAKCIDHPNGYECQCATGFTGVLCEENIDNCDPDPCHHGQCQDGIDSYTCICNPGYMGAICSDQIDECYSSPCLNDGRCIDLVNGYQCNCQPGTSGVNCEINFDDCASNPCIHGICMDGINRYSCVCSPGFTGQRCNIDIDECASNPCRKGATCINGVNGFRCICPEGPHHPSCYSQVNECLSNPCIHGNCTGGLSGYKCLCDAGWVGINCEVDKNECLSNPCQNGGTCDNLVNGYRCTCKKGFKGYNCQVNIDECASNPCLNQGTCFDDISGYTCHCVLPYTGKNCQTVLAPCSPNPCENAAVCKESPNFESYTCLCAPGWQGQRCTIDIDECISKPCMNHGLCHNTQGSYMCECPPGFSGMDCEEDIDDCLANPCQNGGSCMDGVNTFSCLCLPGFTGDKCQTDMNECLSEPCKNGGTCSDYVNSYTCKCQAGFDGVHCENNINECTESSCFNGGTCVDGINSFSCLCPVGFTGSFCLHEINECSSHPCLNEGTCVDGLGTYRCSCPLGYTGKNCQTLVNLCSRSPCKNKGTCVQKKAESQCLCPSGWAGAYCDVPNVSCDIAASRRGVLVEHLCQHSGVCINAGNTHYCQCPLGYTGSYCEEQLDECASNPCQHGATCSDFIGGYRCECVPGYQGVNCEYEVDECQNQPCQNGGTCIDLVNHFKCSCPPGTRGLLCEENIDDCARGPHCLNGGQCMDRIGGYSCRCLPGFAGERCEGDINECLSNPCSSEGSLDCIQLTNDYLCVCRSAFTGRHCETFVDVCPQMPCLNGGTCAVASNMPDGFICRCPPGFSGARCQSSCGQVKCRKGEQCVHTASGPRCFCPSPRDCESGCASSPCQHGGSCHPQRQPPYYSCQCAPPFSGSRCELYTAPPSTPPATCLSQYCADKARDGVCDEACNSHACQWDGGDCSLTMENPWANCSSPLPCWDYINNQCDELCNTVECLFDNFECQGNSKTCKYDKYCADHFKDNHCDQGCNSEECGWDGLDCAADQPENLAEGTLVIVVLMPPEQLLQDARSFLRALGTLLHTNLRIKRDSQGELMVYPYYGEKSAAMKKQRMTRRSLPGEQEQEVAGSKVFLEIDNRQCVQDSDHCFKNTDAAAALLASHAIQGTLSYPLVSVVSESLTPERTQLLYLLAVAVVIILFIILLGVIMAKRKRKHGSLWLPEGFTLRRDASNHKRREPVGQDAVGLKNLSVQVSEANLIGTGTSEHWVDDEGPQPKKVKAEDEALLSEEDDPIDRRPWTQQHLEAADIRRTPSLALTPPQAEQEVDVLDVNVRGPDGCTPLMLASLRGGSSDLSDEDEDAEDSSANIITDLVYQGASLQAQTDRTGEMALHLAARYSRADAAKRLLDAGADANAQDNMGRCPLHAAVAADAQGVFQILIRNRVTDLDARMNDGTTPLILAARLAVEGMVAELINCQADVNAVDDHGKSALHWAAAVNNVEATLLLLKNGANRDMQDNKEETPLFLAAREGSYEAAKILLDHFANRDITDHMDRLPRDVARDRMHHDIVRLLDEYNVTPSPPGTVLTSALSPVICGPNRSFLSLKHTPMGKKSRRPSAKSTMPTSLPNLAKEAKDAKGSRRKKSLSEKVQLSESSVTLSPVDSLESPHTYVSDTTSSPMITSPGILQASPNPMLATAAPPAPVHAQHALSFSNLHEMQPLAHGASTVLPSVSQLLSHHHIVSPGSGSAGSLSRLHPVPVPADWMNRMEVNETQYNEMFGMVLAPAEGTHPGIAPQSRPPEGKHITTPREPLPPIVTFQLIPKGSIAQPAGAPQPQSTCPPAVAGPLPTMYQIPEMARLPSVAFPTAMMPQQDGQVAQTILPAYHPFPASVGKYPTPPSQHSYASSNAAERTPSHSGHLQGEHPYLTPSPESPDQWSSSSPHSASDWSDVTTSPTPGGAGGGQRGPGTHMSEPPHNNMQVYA

Row | Compound | composite z-score [1] | composite z-score [2] | composite z-score [3] | composite z-score [4] | composite z-score [5] | composite z-score [6] | composite z-score [7] | z-score [8] | composite z-score [9] | composite z-score [10]
1 | CCCCC(O)C1C=CC2C(=O)N(c3ccccc3)C(=O)C2N1Nc1ccccc1F (stereo not given) | 1.12 | 0.0488 | 0.256 | 0.516 | 0.829 | 1.15 | 1.2 | 0.221 (inactive) | 1.75 | 0.953
2 | C=CCOC(=O)[C@H]1[C@@H]2C(=O)O[C@@H](c3ccccc3)[C@@H](c3ccccc3)N2[C@@H](c2ccc(OCCOC(=O)[C@@H]3C[C@@H]4C(=O)N5CCC[C@H]5C(=O)N4[C@@H]3c3cccc(OCCO)c3)cc2)[C@]12C(=O)Nc1ccccc12 | 0.0458 | 0.629 | 0.0584 | 0.808 | 0.761 | 1.26 | 1.31 | 0.999 (inactive) | 0.356 | 0.382
3 | COC(=O)c1c(CC[C@@H](CO)NC(=O)N[C@@H](C)Cn2cc(C3(O)CCCCC3)nn2)oc(C(C)=O)c1C(=O)OC | -0.548 | 1.14 | -0.0512 | 1.01 | 1.25 | 0.518 | 1.3 | 1.2 (inactive) | 0.817 | -0.184
4 | COc1ccc(C(O)C2C=CC3C(=O)NC(=O)C3N2Nc2ccccn2)c2ccccc12 (stereo not given) | -0.37 | 0.184 | 0.0467 | 0.246 | 0.388 | 1 | 0.741 | 0.87 (inactive) | 0.119 | -0.0994
5 | CCCCC(=C=CC[C@@H](O)c1ccccc1OCCO)CCO | -0.347 | 0.163 | -0.0367 | 0.352 | -0.333 | 0.991 | 0.479 | 0.0128 (inactive) | 0.0797 | -0.236
6 | COc1ccc(C#Cc2ccc3c(c2)[C@]2(C(=O)N3)[C@H](c3ccccc3OCCO)N3[C@H](c4ccccc4)[C@H](c4ccccc4)OC(=O)[C@H]3[C@@H]2C(=O)O)cc1 | -0.377 | 0.424 | 0.0406 | 1.16 | 1.34 | 1.74 | 1.28 | -0.0646 (inactive) | 0.336 | 0.132
7 | COC(=O)c1c(CC[C@@H](CO)NC(=O)N2CCC[C@H]2Cn2cc(-c3ccccn3)nn2)oc(C(C)=O)c1C(=O)OC | -0.508 | -0.0298 | -0.1 | 0.639 | -0.357 | 0.963 | 0.808 | 0.634 (inactive) | -0.0939 | -0.0427
8 | COc1ccc([C@H]2C[C@H]3C(Br)=C[C@@H]2C(=O)[C@]32CO2)cc1 | 0.203 | 0.133 | -0.083 | -0.126 | -0.239 | -0.152 | -0.577 | 1.96 (inactive) | 0.0125 | -0.0618
9 | C=CCOC(=O)[C@@H]1[C@H]2C(=O)O[C@H](c3ccccc3)[C@H](c3ccccc3)N2[C@H](c2ccc(OCCOC(=O)[C@@H]3C[C@@H]4C(=O)N5CCC[C@H]5C(=O)N4[C@@H]3c3ccc(O)cc3)cc2)[C@@]12C(=O)Nc1ccc(I)cc12 | -0.354 | -0.0315 | -0.0958 | 0.235 | 0.666 | 0.596 | 1.19 | -0.804 (inactive) | 0.965 | -0.069
10 | C=CCNC(=O)[C@@H]1[C@H]2C(=O)O[C@H](c3ccccc3)[C@H](c3ccccc3)N2[C@H](c2ccc(OCCO)cc2)[C@@]12C(=O)Nc1ccc(C#CCCO)cc12 | 0.604 | 0.727 | 0.162 | 0.944 | 1.05 | 0.853 | 1.25 | 0.806 (inactive) | 0.804 | -0.138
11 | NCCCCCNC(=O)[C@@H]1C[C@@H]2C(=O)N[C@@H](Cc3ccccc3)C(=O)N2[C@@H]1c1cccc(OCCO)c1 | 0.185 | 0.291 | -0.107 | 0.106 | 0.514 | 1.32 | 1.08 | 1.39 (inactive) | -0.122 | -0.0645
12 | CN1C(=O)C2C=CC(C(O)C3=C[C@H]4C[C@@H](C3)C4(C)C)N(Nc3ccccc3)C2C1=O (stereo not given in full) | 1.23 | 0.329 | -0.0454 | 0.677 | 1.49 | 0.986 | 1.02 | 0.175 (inactive) | 1.23 | 0.064
13 | CCOC(=O)[C@H]1C/C=C/C[C@H](C(=O)OCC)C(=O)O[C@H]2[C@@H](OC)O[C@H](CO)[C@@H](OC(=O)Nc3ccc(C#N)cc3)[C@@H]2OC1=O | 0.0283 | -0.317 | -0.0414 | 0.287 | -0.194 | 1.39 | 1.02 | -0.1 (inactive) | 0.143 | -0.119
14 | [N-]=[N+]=Nc1ccccc1[C@H]1OC(c2ccc(OCCCO)cc2)=N[C@@]1(Cc1ccccc1)C(=O)O | 0.0481 | 0.466 | 0.0363 | 0.641 | 1.05 | 1.69 | 1.3 | 1.02 (inactive) | 0.693 | -0.374
15 | CCOC(=O)C[C@H]1[C@H](OC(=O)c2cc3ccccc3oc2=O)[C@@H](NC(=O)Cc2ccc(OC)cc2)c2cc(OCCCO)ccc2N1C(=O)c1ccccc1 | -0.356 | 0.41 | -0.076 | 0.379 | 0.359 | 0.199 | 0.385 | 1.57 (inactive) | 0.164 | -0.199
16 | CCN(CC)c1ccc(N2CC=CC34O[C@@H]5/C=C\CCCOC(=O)C5[C@H]3C(=O)N(CCO)[C@@H]4C2=O)cc1 (stereo not given in full) | 0.244 | -0.542 | -0.0785 | -0.715 | -1.24 | 1.84 | 0.632 | 0.599 (inactive) | -0.584 | -0.0061
17 | CN(C)CCCNC(=O)[C@@]1(C)c2ccccc2C(=O)N(Cc2cc(F)cc(C(F)(F)F)c2)[C@H]1c1ccc(CO)cc1 | -0.0117 | -0.224 | -0.144 | -0.681 | -1.23 | 1.05 | -0.164 | -0.712 (inactive) | -0.641 | -0.132
18 | CCOC(=O)C[C@H]1[C@H](OC(=O)Cc2ccc3c(c2)OCO3)[C@@H](NC(=O)c2ccc(-c3ccccc3)cc2)c2cc(OCCCO)ccc2N1C(=O)c1ccc2ccccc2n1 | -0.472 | 0.783 | -0.131 | 0.228 | 0.399 | 0.281 | 0.167 | -4.52 (inactive) | 0.0972 | -0.236
19 | CCCCC=C[C@@H](NC(=O)Oc1cccc(C(F)(F)F)c1)c1ccccc1 | 1.56 | 0.974 | 0.84 | 1.03 | 1.55 | 1.47 | 1.11 | -3.84 (inactive) | 2.02 | 2.27
20 | COCCOC(=O)N1C(=O)[C@@]2(c3cc(C#CC4=CCCCC4)ccc31)[C@H](c1ccc(O)cc1)N1[C@H](c3ccccc3)[C@H](c3ccccc3)OC(=O)[C@H]1[C@@H]2C(N)=O | -0.456 | 0.185 | -0.0899 | 0.54 | 0.592 | 0.324 | 0.978 | 0.189 (inactive) | 0.327 | 0.154
21 | O=C1NC(=O)C2C1C=CC(C(O)c1ccccc1)N2Nc1ccc(Cl)cc1Cl (stereo not given) | -0.324 | 0.299 | 0.162 | 0.803 | 1.54 | 1.37 | 1.15 | -1.44 (inactive) | 1.32 | -0.156
22 | CN1C(=O)C2C=CC(C(O)c3ccc(I)cc3)N(N3CCCCC3)C2C1=O (stereo not given) | 0.151 | 0.235 | 0.0671 | 1.09 | 1.71 | 1.73 | 1.27 | 1.14 (inactive) | 1.4 | -0.0346
23 | CCCCCC1=C2CNC(CCC)(C(=O)OC)C=C2C(C)C1=O (stereo not given) | 0.327 | 0.0422 | -0.0074 | 0.159 | 1.14 | 0.92 | 0.993 | 0.488 (inactive) | 0.21 | 1.96
24 | C=CCNC(=O)[C@H]1[C@@H]2C(=O)O[C@@H](c3ccccc3)[C@@H](c3ccccc3)N2[C@@H](c2ccc(O)cc2)[C@]12C(=O)N(C(=O)OCCOC)c1ccc(C#CCNC(N)=O)cc12 | -0.14 | -0.019 | -0.0996 | 0.379 | 0.729 | 0.0037 | 0.879 | -0.226 (inactive) | 0.007 | 0.0722
25 | [N-]=[N+]=NCc1ccccc1[C@H]1OC(c2ccc(OCCCO)cc2)=N[C@@]1(Cc1ccccc1)C(=O)NCc1ccccc1 | -0.0101 | 0.742 | -0.0184 | 1.27 | 1.24 | 2.05 | 0.921 | -1.5 (inactive) | 0.513 | -0.331
26 | O=C1OCCC=C[C@H]2OC34C=CCN(CCN5CCOCC5)C(=O)[C@H]3N(CCCCCCO)C(=O)[C@@H]4C12 (stereo not given in full) | -0.174 | -0.352 | -0.147 | 0.0933 | -0.849 | -0.0296 | 0.988 | -0.263 (inactive) | -0.235 | -0.169
27 | CCCC[C@@H]1C[C@H]1[C@@H](NC(=O)c1ccco1)c1ccc(Cl)cc1 | 0.159 | 0.308 | 0.0296 | 0.0982 | 1.22 | 1.01 | 1.05 | -1.51 (inactive) | 0.829 | 0.0274
28 | [N-]=[N+]=Nc1ccccc1C[C@@]1(C(=O)NCCN2CCOCC2)N=C(c2ccc(OCCCO)cc2)O[C@@H]1c1ccccc1 | 0.234 | 0.205 | 0.146 | 0.409 | 1.59 | 1.6 | 1.24 | -1.23 (inactive) | 1.01 | -0.286
